From PubChem BioAssay (NCI) come the findings set out here.

Test systems include NCI-H23 lung; NCI-H226 lung; NCI-H322M lung; HOP-62 NSCLC; NCI-H460 lung; NCI-H522 lung; A549/ATCC NSCLC; 786-0 renal; COLO 205 colon; DU-145 prostate.
Assay in all cases: NCI-60 one-dose screen, 48 h (100 = growth as untreated, 0 = no growth, -100 = all killed)
What all share (conditions): 10 µM unless noted

The structures appear in SMILES notation. About 83,000 compounds went through this panel and 20% of them were active in at least one assay; those are over-represented in the sample as a whole.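 Single-dose data. Exposure time 48 hours. Values below 10 considered active.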 Values without a mark were called inactive. Calls of active or inactive are those of the source.

As for `CCN(CC)CCNc1ccc(Cl)cc1Cl`, the growth was 101% with NCI-H23 lung; 108% in the experiment with NCI-H226 lung; 94.9% in the experiment with NCI-H322M lung; 95.8% with HOP-62 NSCLC; 107% with NCI-H460 lung; 98.5% in the experiment on NCI-H522 lung. Besides, the growth in the experiment with A549/ATCC NSCLC is 107%; with 786-0 renal it was 104%; in the experiment with COLO 205 colon it was 108%; in the experiment on DU-145 prostate, 107%.

`N#CCCN(CCO)c1ccccc1`: the growth with NCI-H23 lung was 104%; in the experiment with NCI-H226 lung it was 94.6%; in the experiment on NCI-H322M lung, 93.7%; with HOP-62 NSCLC, 95%; in the experiment with NCI-H460 lung, 105%; in the experiment on NCI-H522 lung it was 80.6%. In addition, the growth was 98.9% in the experiment on A549/ATCC NSCLC, 96.2% in the experiment with 786-0 renal, 104% in the experiment on COLO 205 colon and 116% with DU-145 prostate.

Take `C[C@]12CC[C@@H]3c4ccc(O)c([N+](=O)[O-])c4CC[C@H]3[C@@H]1CC[C@@H]2NS(=O)(=O)c1ccc(C(F)(F)F)cc1`: the growth in the experiment on NCI-H23 lung was 28%; in the experiment on NCI-H226 lung it was 53.7%; with NCI-H322M lung it was 54.1%; in the experiment on HOP-62 NSCLC, 56.2%; with NCI-H460 lung, 10.5%; in the experiment with NCI-H522 lung, -67.8% (active). In addition, the growth in the experiment on A549/ATCC NSCLC was 19.5%; with 786-0 renal it was 43%; in the experiment on COLO 205 colon, 98%; in the experiment on DU-145 prostate it was 47.4%.

With `C[n+]1c2ccccc2c(Nc2ccc(N3CCCCC3)cc2)c2[nH]c3ccccc3c21`, the growth is -76.3% (active) in the experiment with NCI-H23 lung; -56.5% (active) in the experiment on NCI-H226 lung; -95.2% (active) in the experiment with NCI-H322M lung; -93.8% (active) with HOP-62 NSCLC; -84.1% (active) in the experiment with NCI-H460 lung; -96.5% (active) in the experiment with NCI-H522 lung. The growth was -88% (active) in the experiment on A549/ATCC NSCLC, -98.5% (active) in the experiment on 786-0 renal, -87% (active) with COLO 205 colon and -95.7% (active) in the experiment on DU-145 prostate.

As for `O=C(/C=C/c1cc2ccccc2[nH]c1=O)c1ccc(Cl)cc1`, the growth was 25.7% in the experiment with NCI-H23 lung; 40.7% in the experiment on NCI-H226 lung; 62.4% in the experiment with NCI-H322M lung; 44.4% in the experiment on HOP-62 NSCLC; 12% in the experiment with NCI-H460 lung; -57.5% (active) in the experiment with NCI-H522 lung. The growth was 42.1% in the experiment on A549/ATCC NSCLC, 43% in the experiment on 786-0 renal, 49.4% with COLO 205 colon and 12.4% with DU-145 prostate.

In the case of `Cc1nn(-c2ccccc2)c(Cl)c1C(CC(=O)c1ccc(Cl)cc1)CC(=O)c1ccc(Cl)cc1`, the growth was 87.2% in the experiment on NCI-H23 lung; 88.6% in the experiment with NCI-H226 lung; 99% in the experiment with NCI-H322M lung; 97.8% with HOP-62 NSCLC; 90.1% with NCI-H460 lung; 71.6% with NCI-H522 lung. The growth in the experiment on A549/ATCC NSCLC was 84.3%; in the experiment with 786-0 renal, 81.8%; with COLO 205 colon, 98.5%; in the experiment with DU-145 prostate, 103%.

For `CCC[C@H](N[C@@H](C)C(=O)N1[C@H](C(=O)O)C[C@@H]2CCCC[C@@H]21)C(=O)OCC`, the growth is 94.2% with NCI-H23 lung; 105% with NCI-H226 lung; 103% in the experiment with NCI-H322M lung; 123% in the experiment on HOP-62 NSCLC; 116% in the experiment on NCI-H460 lung; 102% in the experiment with NCI-H522 lung. For the same compound, the growth was 91.4% in the experiment on A549/ATCC NSCLC, 103% with 786-0 renal, 111% in the experiment on COLO 205 colon and 111% with DU-145 prostate.

Take `O=C(CCc1nnc(SCc2ccccc2)s1)c1nc2ccccc2[nH]1`: the growth in the experiment with NCI-H23 lung is 96.4%; with NCI-H226 lung, 102%; in the experiment on NCI-H322M lung it was 92.9%; in the experiment on HOP-62 NSCLC, 105%; in the experiment on NCI-H460 lung, 105%; in the experiment with NCI-H522 lung it was 84.4%. Also, the growth in the experiment on A549/ATCC NSCLC was 86.3%; in the experiment on 786-0 renal, 91.2%; in the experiment on COLO 205 colon it was 117%; in the experiment on DU-145 prostate it was 107%.

Turning to `O=C1/C(=N/O)CCc2ccccc21`, the growth was 98.1% in the experiment on NCI-H23 lung; 101% in the experiment with NCI-H226 lung; 102% in the experiment on NCI-H322M lung; 91.5% in the experiment on HOP-62 NSCLC; 92.6% with NCI-H460 lung; 94% with NCI-H522 lung. Also, the growth in the experiment with A549/ATCC NSCLC is 103%; in the experiment on 786-0 renal, 111%; with COLO 205 colon it was 100%; in the experiment on DU-145 prostate it was 100%.

Take `O=[P@@]1(c2ccccc2)O[C@H](COCc2ccccc2)[C@@H](OCc2ccccc2)[C@H](OCc2ccccc2)[C@H]1NCc1ccccc1`: the growth with NCI-H23 lung is 20.5%; with NCI-H226 lung, 40.6%; in the experiment with NCI-H322M lung, 47.9%; with HOP-62 NSCLC it was 54.3%; with NCI-H460 lung it was 4.06% (active); in the experiment on NCI-H522 lung, 20.5%. Besides, the growth is 13.3% with A549/ATCC NSCLC, 13.9% in the experiment with 786-0 renal, -57.2% (active) in the experiment on COLO 205 colon and 45.7% in the experiment on DU-145 prostate.

As to `C=C(C[C@](O)(C(=O)/C=C/c1ccc(Cl)cc1)C(=O)OC)c1ccccc1`, the growth in the experiment with NCI-H23 lung is 64.4%; in the experiment on NCI-H226 lung it was 89.7%; in the experiment on NCI-H322M lung, 90.3%; with HOP-62 NSCLC, 54%; with NCI-H460 lung it was 88.6%; in the experiment with NCI-H522 lung it was 66%. Moreover, the growth in the experiment with A549/ATCC NSCLC is 74.4%; in the experiment on 786-0 renal it was 84%; in the experiment on COLO 205 colon, 60.4%; in the experiment with DU-145 prostate, 97.4%.

On to `CCCc1cccc(CCC)c1O`, for which the growth with NCI-H23 lung is 100%; in the experiment with NCI-H226 lung it was 106%; in the experiment on NCI-H322M lung it was 124%; in the experiment with HOP-62 NSCLC it was 106%; with NCI-H460 lung it was 106%; with NCI-H522 lung it was 89.9%. In addition, the growth with A549/ATCC NSCLC was 98.2%; with 786-0 renal it was 110%; in the experiment on COLO 205 colon it was 116%; in the experiment on DU-145 prostate, 120%.

As to `S=C1SCN(Cc2ccccc2)CN1Cc1ccco1`, the growth in the experiment on NCI-H23 lung was 94.1%; in the experiment on NCI-H226 lung, 111%; in the experiment on NCI-H322M lung it was 112%; with HOP-62 NSCLC it was 85.3%; with NCI-H460 lung, 105%; with NCI-H522 lung, 4.84% (active). The growth was 101% with A549/ATCC NSCLC, 90.5% in the experiment on 786-0 renal, 83.3% with COLO 205 colon and 68.3% in the experiment on DU-145 prostate.
